From article PMC6451091, “NextPBM: a platform to study cell-specific transcription factor binding and cooperativity” come the findings set out here.

Test [1] deals with PU.1 (IVT) (UniProt P17947 1-270). Kind of test: protein-binding microarray (PBM); 20 mM HEPES pH 7.9, 100 mM NaCl, 1 mM DTT, 0.2 mg/mL BSA, 0.02% Triton X-100, 2% milk, 0.4 mg/mL salmon testes DNA; 1 h; temperature not stated; high values mean tight binding. As to conditions: dsDNA, one strand shown. In a few lines:
(§1)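 Full-length untagged PU.1 was made by coupled human in vitro transcription/translation. It was bound for 1 h to custom double-stranded DNA microarrays carrying 20-bp genomic sites and single-nucleotide variants, 10 probes per site (5 per orientation). The binding buffer was HEPES pH 7.9 with 100 mM NaCl, 2% milk and salmon testes DNA. Bound protein was detected with anti-PU.1 and then a fluorescent secondary antibody. Binding is a z-score from scanned fluorescence after linear-regression normalisation.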

Test [2] shares this target. The test is described as above. The settings on record: dsDNA, one strand shown. In a few lines: as §1
This is another data set of the same source.

Over roughly 3,700 sequences, “z-score” has its median near 4; the highest 2% begin near 8.4. This excerpt belongs to a sample that is enriched for the highest values.

Consider “GCCTAGCACGAAATAGGGAAGTGTGAGTTGTGCTAGGTCTTGATTCGCTTGACGCTGCTG”, for which, in the test with PU.1 (IVT) [1], the binding signal was 6.74 z-score. In turn, “GCCTAGCACTGAGAGGGGAAGTGGCAGCTGTGCTAGGTCTTGATTCGCTTGACGCTGCTG” registered a binding signal with PU.1 (IVT) [2] of 4.01 z-score. Turning to “GCCTAGCACTGGAGGAGGAACTGAAATACGTGCTAGGTCTTGATTCGCTTGACGCTGCTG”, in the test with PU.1 (IVT) [1], the binding signal worked out at 2.94 z-score. In the test with PU.1 (IVT) [2], “GCCTAGCACTGAAAGGGGAAGTCAGATAGGTGCTAGGTCTTGATTCGCTTGACGCTGCTG” had a binding signal of 6.45 z-score. As for “GCCTAGCACCAAATGAGGAACTGATGCGAGTGCTAGGTCTTGATTCGCTTGACGCTGCTG”, in the test with PU.1 (IVT) [1], the binding signal stood at 6.15 z-score. The sequence “GCCTAGCACCAAAGGAGGAACTGAAACCAGTGCTAGGTCTTGATTCGCTTGACGCTGCTG” had a binding signal in the test with PU.1 (IVT) [2] of 3.2 z-score.

In the test with PU.1 (IVT) [2], “GCCTAGCACTGAAAGGGGAAGTGGGTGCCGTGCTAGGTCTTGATTCGCTTGACGCTGCTG” showed a binding signal of 6.37 z-score. In turn, “GCCTAGCACCGAAAGGGGAAGTGCTAAGCGTGCTAGGTCTTGATTCGCTTGACGCTGCTG” displayed a binding signal in the test with PU.1 (IVT) [1] of 6.82 z-score. In turn, “GCCTAGCACGAAAAGAGGAAGTCAAACTGGTGCTAGGTCTTGATTCGCTTGACGCTGCTG” gave a binding signal in the test with PU.1 (IVT) [1] of 7.89 z-score. As to “GCCTAGCACGGAAAGAGGAAGTCAAATTGGTGCTAGGTCTTGATTCGCTTGACGCTGCTG”, the binding signal with PU.1 (IVT) [1] was 7.8 z-score.

“GCCTAGCACGAAAAGAGGAAGTCAATTTGGTGCTAGGTCTTGATTCGCTTGACGCTGCTG”: the binding signal with PU.1 (IVT) [1] amounted to 8.54 z-score. Regarding “GCCTAGCACTACCCTTTAAAAATAGTTCAGTGCTAGGTCTTGATTCGCTTGACGCTGCTG”, the binding signal in the test with PU.1 (IVT) [2] is 0.827 z-score. In the test with PU.1 (IVT) [1], “GCCTAGCACAGAGAGAGGAAGTGATTACAGTGCTAGGTCTTGATTCGCTTGACGCTGCTG” had a binding signal of 4.98 z-score. In the test with PU.1 (IVT) [2], “GCCTAGCACTTCAGGGGGAAGTACTGTGTGTGCTAGGTCTTGATTCGCTTGACGCTGCTG” came in with a binding signal of 3.94 z-score.

With “GCCTAGCACCACAAGAGGAAGTCCCACAAGTGCTAGGTCTTGATTCGCTTGACGCTGCTG”, in the test with PU.1 (IVT) [2], the binding signal was 3.93 z-score. Consider “GCCTAGCACTCCAGGAGGAACTACTGTGTGTGCTAGGTCTTGATTCGCTTGACGCTGCTG”, for which the binding signal with PU.1 (IVT) [1] was found to be 2.59 z-score. In the case of “GCCTAGCACAGAAAGAGGAAGTTGGCTCTGTGCTAGGTCTTGATTCGCTTGACGCTGCTG”, the binding signal with PU.1 (IVT) [1] is 8.56 z-score.

Turning to “GCCTAGCACAGGAAGAGGAAGAGGAAGAAGTGCTAGGTCTTGATTCGCTTGACGCTGCTG”, the binding signal in the test with PU.1 (IVT) [2] came out at 4.95 z-score.

As for “GCCTAGCACAGAAAGAGGAACTGAAAAGTGTGCTAGGTCTTGATTCGCTTGACGCTGCTG”, in the test with PU.1 (IVT) [1], the binding signal amounted to 6.62 z-score. As for “GCCTAGCACAGAAAGAGGAAGTCCTCTCTGTGCTAGGTCTTGATTCGCTTGACGCTGCTG”, the binding signal in the test with PU.1 (IVT) [1] stood at 8.3 z-score.

Take “GCCTAGCACAGAGAGGGGAAGTGACTTGCGTGCTAGGTCTTGATTCGCTTGACGCTGCTG”: the binding signal with PU.1 (IVT) [1] is 4.95 z-score.

In turn, “GCCTAGCACAGAAAGGGGAAGTGACTTGCGTGCTAGGTCTTGATTCGCTTGACGCTGCTG” showed a binding signal with PU.1 (IVT) [1] of 8.13 z-score. Consider “GCCTAGCACACAGAGAGGAAGTAGATAAAGTGCTAGGTCTTGATTCGCTTGACGCTGCTG”, for which, in the test with PU.1 (IVT) [2], the binding signal is 4.75 z-score. Take “GCCTAGCACAGAAAGAGGAAGTGTAAAAAGTGCTAGGTCTTGATTCGCTTGACGCTGCTG”: in the test with PU.1 (IVT) [1], the binding signal was 8.57 z-score. Consider “GCCTAGCACAGAGAGAGGAAGTGAGCTCTGTGCTAGGTCTTGATTCGCTTGACGCTGCTG”, for which, in the test with PU.1 (IVT) [2], the binding signal was 4.31 z-score. The sequence “GCCTAGCACAGAGAGAGGAAGTGAAAGTAGTGCTAGGTCTTGATTCGCTTGACGCTGCTG” gave a binding signal in the test with PU.1 (IVT) [2] of 4.81 z-score. In the test with PU.1 (IVT) [1], “GCCTAGCACAGAAAGAGGAAGTAGATATTGTGCTAGGTCTTGATTCGCTTGACGCTGCTG” had a binding signal of 8.76 z-score. On the same count and under the same terms, then “GCCTAGCACAGAAAGAGGAAGTGACTTGCGTGCTAGGTCTTGATTCGCTTGACGCTGCTG”, with 8.54 z-score. In the test with PU.1 (IVT) [2], “GCCTAGCACTTTAAAGGGAAATACTGTGGGTGCTAGGTCTTGATTCGCTTGACGCTGCTG” had a binding signal of 1.36 z-score. In the test with PU.1 (IVT) [1], “GCCTAGCACAGAAACAGGAACTGAGGCCAGTGCTAGGTCTTGATTCGCTTGACGCTGCTG” yielded a binding signal of 4.78 z-score.

In the case of “GCCTAGCACGAAAACAGGAAGTCCGATAGGTGCTAGGTCTTGATTCGCTTGACGCTGCTG”, the binding signal with PU.1 (IVT) [1] is 7.15 z-score. Consider “GCCTAGCACTGGGAGAGGAAGTGATGAGCGTGCTAGGTCTTGATTCGCTTGACGCTGCTG”, for which, in the test with PU.1 (IVT) [2], the binding signal is 4.01 z-score.

As to “GCCTAGCACAAGCAGAGGAAGTGAGATTTGTGCTAGGTCTTGATTCGCTTGACGCTGCTG”, the binding signal in the test with PU.1 (IVT) [1] was 3.71 z-score. On to “GCCTAGCACCAAAAAGGGAAGTGGACGCTGTGCTAGGTCTTGATTCGCTTGACGCTGCTG”, for which, in the test with PU.1 (IVT) [1], the binding signal came to 6.7 z-score.

“GCCTAGCACATCATCAGGAACTGAAACTGGTGCTAGGTCTTGATTCGCTTGACGCTGCTG” registered a binding signal with PU.1 (IVT) [1] of 1.18 z-score.

In the test with PU.1 (IVT) [2], “GCCTAGCACAAAGAGAGGAAGTCCCAAGAGTGCTAGGTCTTGATTCGCTTGACGCTGCTG” showed a binding signal of 3.78 z-score. Same read-out and setting: as for “GCCTAGCACTCAAGAAGGAAGTGCCAAATGTGCTAGGTCTTGATTCGCTTGACGCTGCTG”, the figure is 3.31 z-score. As for “GCCTAGCACAGAAAAAGGAACTGTGCCCCGTGCTAGGTCTTGATTCGCTTGACGCTGCTG”, the binding signal with PU.1 (IVT) [1] was determined as 3.05 z-score.

In the case of “GCCTAGCACAGCAAGAGGAAGTCAAGTACGTGCTAGGTCTTGATTCGCTTGACGCTGCTG”, the binding signal with PU.1 (IVT) [2] was 4.55 z-score.

In the case of “GCCTAGCACAGAAAGAGGAAGAGAAACTTGTGCTAGGTCTTGATTCGCTTGACGCTGCTG”, the binding signal in the test with PU.1 (IVT) [2] is 4.63 z-score.

As for “GCCTAGCACGAAAAGAGGAAGTCAAACCAGTGCTAGGTCTTGATTCGCTTGACGCTGCTG”, the binding signal with PU.1 (IVT) [1] was found to be 8.22 z-score. Regarding “GCCTAGCACAGAAAGAGGAAGAGCCTCAGGTGCTAGGTCTTGATTCGCTTGACGCTGCTG”, in the test with PU.1 (IVT) [2], the binding signal turned out to be 5.13 z-score.

As for “GCCTAGCACAGAAAGAGGAAGTGACACTTGTGCTAGGTCTTGATTCGCTTGACGCTGCTG”, the binding signal with PU.1 (IVT) [1] stood at 8.52 z-score.

Sequence “GCCTAGCACTGAAAGAGGAAGTGTAACCAGTGCTAGGTCTTGATTCGCTTGACGCTGCTG” returned a binding signal with PU.1 (IVT) [1] of 7.2 z-score.
